# Screens from PubChem.
# Shown are actives, neighbours in structure and some others; about 5.4% of the full set was active somewhere.
# Calb FLC: affects C. albicans growth with fluconazole. C. albicans CaCi-2 (fluconazole-resistant clinical isolate) + fluconazole, Alamar Blue growth, 48 h. growth inhibition, % (no concentration beside the values). hit rate 0.57% among 300,000. AID 1979;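 active = growth inhibition above about 58% in most replicates, limit read from the data, passing the limit was not always enough; inconclusive = exactly half the replicates above a set limit; inactive = most replicates below a set limit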;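 note: all wells also contain fluconazole at 8 µg/ml as a sub-toxic cotreatment; 0% = median of DMSO wells and 100% = median of geldanamycin control wells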
# ALR inh: inhibitors of human sulfhydryl oxidase ALR; AID 485317; purified ALR, DTT oxidation, H2O2 HRP-luminol luminescence; P55789; hit rate 3.8% among 290,000; inhibition, % (no concentration beside the values);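 active = mean replicate inhibition above about 79%, with every replicate also reaching it, limit read from the data; inconclusive = only one of the two criteria met; inactive = mean below limit and not every replicate reaching it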
# PP1 inh: blocks human PP1-alpha phosphatase, a PP5 counter-screen; hit rate 0.9% among 320,000; P62136; purified PP1alpha, OMFP fluorescence; inhibition, % at 6.7 µM;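 active = inhibition above the mean inhibition of all tested compounds plus 3 SD, computed separately for each screening campaign, cut at about 15% in these data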
# Target sequence (P62136 whole entry, looked up): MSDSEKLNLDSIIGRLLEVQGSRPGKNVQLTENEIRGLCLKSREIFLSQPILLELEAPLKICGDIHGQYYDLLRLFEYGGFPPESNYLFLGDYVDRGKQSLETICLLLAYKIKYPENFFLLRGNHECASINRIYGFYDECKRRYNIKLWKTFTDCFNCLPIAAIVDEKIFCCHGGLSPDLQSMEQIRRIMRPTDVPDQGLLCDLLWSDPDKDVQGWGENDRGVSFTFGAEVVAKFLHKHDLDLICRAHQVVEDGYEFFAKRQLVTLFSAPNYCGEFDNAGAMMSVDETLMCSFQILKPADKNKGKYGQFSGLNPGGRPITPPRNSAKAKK
# CSC inhib: blocks cancer stem cells. cancer stem cell-like cells viability, luminescence. inhibition, % at 7.5 µM. AID 2717. hit rate 1.1% among 300,000; in the data active = inhibition above about 75%; inconclusive = no clear call, values can overlap the other calls; tested in HMLE shEcad cells
# PP5 inh: blocks human protein phosphatase 5 activity. inhibition, % at 6.7 µM. hit rate 0.18% among 320,000. P53041. purified PP5c, OMFP substrate fluorescence;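 active = inhibition above the campaign's mean inhibition across all tested compounds plus 3 SD, cut at about 9.5% in these data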;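 note: 0% = DMSO only and 100% = 100 µM cantharidin control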
# PP1 confirm: confirmation of human PP1 phosphatase inhibitors. purified PP1alpha, OMFP substrate fluorescence. hit rate 52% among 1,900. shares compounds with PP1 inh. AID 2358. inhibition, % at 6.7 µM;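 active = mean PP1 inhibition above a set limit taken from the earlier primary screen, cut at about 15% in these data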
# PP5 counter: counter-screen for PP1 inhibitors: human PP5 phosphatase inhibition; shares compounds with PP1 inh; hit rate 4% among 1,900; inhibition, % at 6.7 µM; AID 2360; purified PP5c, OMFP fluorescence;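 active = mean PP5 inhibition over triplicate wells above about 9.5% taken from the earlier PP1 screen, limit read from the data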
# * = called active by the depositor; ? = inconclusive; / = no result shown.
SMILES,Calb FLC,ALR inh,PP1 inh,CSC inhib,PP5 inh,PP1 confirm,PP5 counter
C/C=C\C=C/C(=O)Nc1cccc(C2=NOC3(C2)C[C@@H](C(N)=O)N(C(=O)COc2ccc(Cl)cc2)C3)c1 (stereo partly drawn),-1.8,-2.3,19.1*,7.7,3.4,-1.7,-3.9
COc1ccc(C2CC(c3ccc(OC)cc3O)=NN2C(=O)c2ccccc2)cc1 (stereo not drawn),1.8,-19.3,2.3,15.9,1.8,/,/
Cc1ccc(-n2nc(C(=O)O)cc2-c2ccc(Cl)cc2)cc1,48.9,14.6,47.2*,-6.2,-1.9,47.2*,3.4
CN(C(=O)CCn1c(=S)oc2ccccc21)c1ccc(F)cc1,-4.7,10.0,4.9,-0.4,4.2,/,/
CCCOc1ccc(-c2c(C(=O)N/N=C/c3cccnc3)nnn2-c2nonc2N)cc1,-3.9,-4.5,27.4*,-4.9,2.4,21.2*,-5.5
CC1CCCN(S(=O)(=O)c2ccc(C(=O)Nc3nnc(C4CC4)o3)cc2)C1 (stereo not drawn),1.8,3.7,26.4*,27.5,6.2,16.2*,-1.8
CC(=O)Oc1ccc(C(=O)NCCc2ccccc2)cc1,-4.5,-4.2,-2.2,-9.2,-0.8,/,/
Cc1cnc(NC(=O)CSc2nc3ccccc3s2)s1,-3.3,/,1.5,-14.7,2.9,/,/
Oc1oc(-c2ccco2)nc1C=Nc1ccccc1,-2.2,65.5,-3.9,-4.3,1.2,/,/
COc1ccc(Cn2cnc3sccc3c2=O)cc1,/,0.0,-1.0,-4.2,-0.7,/,/
NC(=O)c1ccsc1NC(=O)COC(=O)c1nc(Cl)ccc1Cl,3.9,27.9,45.4*,-14.9,-3.3,-0.1,-3.3
CC(=O)Cc1nsc(NC(=O)c2ccco2)n1,1.3,4.1,-2.9,-13.8,1.4,/,/
CCn1cc(C(=O)NCc2ccco2)c(=O)c2cc(F)c(N3CCN(C(=O)c4ccco4)CC3)cc21,-1.0,-17.8,18.1*,4.4,1.5,7.8,-5.3
O=C(O)c1cc(-c2ccc(Cl)c(Cl)c2)n(-c2ccccc2)n1,23.5,/,57.7*,-4.3,0.5,51.9*,-4.9
CC(=O)c1cc2c(cc1NC(=O)CCc1c(C)nc3ncnn3c1C)OCO2,/,/,-3.0,/,-2.7,/,/
Cc1cc(C)c(S(=O)(=O)N(CC(=O)N2CCOCC2)C2CCCCC2)c(C)c1,4.7,/,2.7,-8.2,2.0,/,/
COc1ccc(Cc2nnc(NC(=O)Nc3cccc(OC)c3)s2)cc1,-5.1,-16.8,18.3*,0.9,-1.0,15.4*,-2.7
COc1ccc(/C=C/C(=O)Nc2nc(C)c(C(=O)N(C)C)s2)cc1,-2.0,7.3,-2.5,-5.8,3.3,/,/
Fc1ccc(NC(=S)NCc2cccnc2)cc1,-3.2,3.9,0.3,-6.8,1.2,/,/
NC(=O)c1ccnc2c(O)cccc12,/,-1.5,-3.6,-4.6,-3.0,/,/
COc1cccc(NC(=O)CSc2nnc(NC(=O)C3CCC3)s2)c1,7.2,-6.7,4.6,5.6,2.9,/,/
COc1ccc(OC)c(NC(=O)C2C3CCC(O3)C2C(=O)O)c1 (stereo not drawn),-8.7,-34.2,64.0*,-2.6,69.4*,22.1*,27.2*
CCCC(=O)OCCn1c(Br)nc2c1c(=O)[nH]c(=O)n2C,-2.7,22.0,4.1,/,-6.7,/,/
COc1cccc(C(=O)Nc2cccc(C(=O)NC3=NN(c4c(Cl)cc(Cl)cc4Cl)C(=O)C3)c2)c1,24.1,/,29.2*,27.1,0.0,1.6,-4.0
COc1cccc(NC(=O)COC(=O)c2c(NC(C)=O)sc(C)c2C)c1,/,/,18.4*,-7.0,1.1,20.8*,3.4
O=C(CSc1nc2ccsc2c(=O)n1CC1CCC(C(=O)O)CC1)c1ccc(Cl)cc1 (stereo not drawn),-3.8,12.3,20.0*,-14.1,-3.4,10.6,-2.7
CS(=O)(=O)N1CCN(C(=O)Nc2ccccc2)CC1,4.3,-2.4,1.7,-6.0,2.9,/,/
CC(=O)c1ccc(NC(=O)CC2Nc3cccc4cccc(c34)NC2=O)cc1 (stereo not drawn),-2.6,/,4.0,-10.2,-0.7,/,/
CCOC(=O)C1=C(c2ccccc2)NC(N)=NC1c1ccc(OCc2ccc(Cl)cc2)c(OC)c1 (stereo not drawn),-5.8,-6.4,24.9*,75.5*,5.3,29.0*,-0.3
